Results reported in PubChem BioAssay (EPA / NIEHS).
Calls of active or inactive are those of the source. How the source made its calls: active means hit-call score of the fitted dose curve at least 0.9, where 1 is the maximum; inactive means score below 0.9.

read-out: Matrix Metallopeptidase 1 (MMP1), MMP1 (gene 4312); experiment: BSK_hDFCGF_MMP1: BioMAP Diversity Plus: hDFCGF Assay for Matrix Metallopeptidase 1 (MMP1) Biomarker Activity (AID 2283064); details: primary human foreskin fibroblasts; actives raise or lower the signal
Protocol: BSK_hDFCGF is a cell-based, multiplexed-readout assay that uses foreskin fibroblast, a human skin primary cell, with measurements taken at 24 hours after chemical dosing in a 96-well plate.BSK_hDFCGF_MMP1 is an assay component measured in the BSK_hDFCGF assay. It measures MMP-1 antibody related to regulation of gene expression using ELISA technology.Data from the assay component BSK_hDFCGF_MMP1 was analyzed into 1 assay endpoint. This assay endpoint, BSK_hDFCGF_MMP1, was analyzed with bidirectional fitting relative to DMSO as the negative control and baseline of activity. Using a type of binding reporter, gain or loss-of-signal activity can be used to understand changes in the signaling as they relate to the gene MMP1. Furthermore, this assay endpoint can be referred to as a primary readout, because this assay has produced multiple assay endpoints where this one serves a signaling function. To generalize the intended target to other relatable targets, this assay endpoint is annotated to the protease intended target family, where the subfamily is matrix metalloproteinase.
The levels of cell surface (or secreted, indicated by the prefix "s") biomarker endpoints were measured by ELISA. Overt cytotoxicity to cells in confluent adherent cultures (all systems other than the BT system) was assessed by measuring total protein levels using sulforhodamine B (SRB) staining in parallel cultures at the time of biomarker measurements, indicated as SRB endpoints. For proliferation assays for adherent cell types, individual cell types are cultured at sub-confluence and relative cell numbers quantified by SRB staining at time points optimized for each system (48 h: 3C and CASM3C systems; 72 h: BT and HDF3CGF systems; 96 h: SAg system). SRB was performed by staining cells with 0.1% SRB after fixation with 10% TCA and reading wells at 560 nm.Viability and proliferation of PBMC (T cells) was quantified by Alamar Blue reduction for the SAg and BT systems. For PBMC viability (referred to as PBMC Cytotoxicity within the assay endpoint names), cells were plated (75,000/well in a 96-well plate) and then chemical samples added for 1 h before addition of activators, SEB and TSST-1 (20 ng/mL final concentration each). Cells were incubated for 90 h. Then, Alamar Blue (20 uL/well) (Invitrogen, Cat DAL1100) was added for 6 h, and the plates were read with a fluorescence microplate reader at 546/580 nm (excitation/emission). For PBMC proliferation, cells were plated and activated as above but incubated for only 16 h prior to addition of Alamar Blue. Plates were read after 6 h.

| Compound | outcome | AC50 |
| --- | --- | --- |
| O=C1O[C@H]([C@H](O)CO)C(O)=C1O | inactive |  |
| CCCC(=O)O | inactive |  |
| CCOCCOCCO | inactive |  |
| OCC(CO)n1cnc(-c2ccc(F)cc2)c1-c1ccnc(Oc2ccccc2)n1 |  | 0.909 µM (active) |
| CS(=O)(=O)c1ccc([C@@H](C[C@H]2CCC(=O)C2)C(=O)Nc2cnccn2)cc1Cl | inactive |  |
| CC(=O)[C@@]1(O)CC[C@H]2[C@@H]3CCC4=CC(=O)CC[C@]4(C)[C@H]3CC[C@@]21C | inactive |  |
| CC(=O)OC1CC(C)OC(C)O1 (stereo not given) | inactive |  |
| Cc1cc(SC2=C(O)C[C@@](CCc3ccc(N)cc3)(C(C)C)OC2=O)c(C(C)(C)C)cc1CO | inactive |  |
| CC(=O)O[C@]1(C(C)=O)CC[C@H]2[C@@H]3C=C(Cl)C4=CC(=O)[C@@H]5C[C@@H]5[C@]4(C)[C@H]3CC[C@@]21C | inactive |  |
| Cc1ccc(-c2cc(C(F)(F)F)nn2-c2ccc(S(N)(=O)=O)cc2)cc1 | inactive |  |
| C/C=C/C=C/C(=O)O | inactive |  |
| CO[C@@H]1COCC[C@@H]1N[C@@H]1CC[C@@](C(=O)N2CCc3ncc(C(F)(F)F)cc3C2)(C(C)C)C1 | inactive |  |
| O=C1CCCCC1 | inactive |  |
| Oc1ccccc1O | inactive |  |
| C=CCc1ccc(OC)c(OC)c1 | inactive |  |
| CC(C)c1cccc(C(C)C)c1 | inactive |  |
| NC=O | inactive |  |
| O=C1NC(=O)C(c2ccccc2)(c2ccccc2)N1 | inactive |  |
| COC(=O)[C@H]1[C@H]2C[C@@H]3c4[nH]c5cc(OC)ccc5c4CCN3C[C@H]2C[C@@H](OC(=O)c2cc(OC)c(OC)c(OC)c2)[C@@H]1OC | inactive |  |
| CC1(C)C(=O)NC(=O)N1CO | inactive |  |

| Compound | outcome | AC50 |
| --- | --- | --- |
| O=C(NS(=O)(=O)/C=C/c1cccs1)c1ccc(F)cc1Br | inactive |  |
| CC(C)NCC(O)c1ccc(O)c(O)c1 (stereo not given) | inactive |  |
| CC(C)OC(=O)C(C)(C)Oc1ccc(C(=O)c2ccc(Cl)cc2)cc1 | inactive |  |
| Cc1cn([C@H]2C=C[C@@H](CO)O2)c(=O)[nH]c1=O | inactive |  |
| O=[Si]=O | inactive |  |
| C=CCCCCCCCCCCCC | inactive |  |
| CCCCCCCCCCCCCCCCO | inactive |  |
| CC1=C(C)S(=O)(=O)CCS1(=O)=O | inactive |  |
| O=C(O)CN(CC(=O)O)CC(=O)O | inactive |  |
| CCCCOC(=O)CCCCC(=O)OCCCC | inactive |  |
| COc1ccc(C(=O)Nc2nc3ccccc3c(NCc3ccccc3)c2C#N)cc1 | inactive |  |
| CC(=O)CC(c1ccccc1)c1c(O)c2ccccc2oc1=O (stereo not given) | inactive |  |
| OCC(O)CO | inactive |  |
| CC(=O)OCC(COC(C)=O)OC(C)=O | inactive |  |
| Nc1nc(=S)c2[nH]cnc2[nH]1 |  | 24.8 µM (active) |
| Oc1ccc(O)cc1 |  | 33 µM (active) |
| O=C(O)c1cccnc1 | inactive |  |
| O=C(N[C@@H](c1ccccc1)[C@@H]1CCCCN1)c1cccc(C(F)(F)F)c1Cl | inactive |  |
| CC(COCC(C)OC(=O)c1ccccc1)OC(=O)c1ccccc1 (stereo not given) | inactive |  |
| NCCOCCOCCN | inactive |  |
